# Out of some 310,000 compounds screened, about 14,000 (4.5%) showed an effect of 50% or more. The effect is printed as a negative number. The entries come from a sample that favours strong results as a whole.
# Target: human ether-à-go-go-related gene (hERG) potassium channel (human, UniProt Q12809)
# Assay: primary screen, population patch clamp on CHO cells stably expressing hERG; higher = less effect of the substance
# 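Further: peak tail current of the secondary pulse compared with the same well before compound.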
# Sequence of human ether-à-go-go-related gene (hERG) potassium channel (Q12809 whole entry, looked up): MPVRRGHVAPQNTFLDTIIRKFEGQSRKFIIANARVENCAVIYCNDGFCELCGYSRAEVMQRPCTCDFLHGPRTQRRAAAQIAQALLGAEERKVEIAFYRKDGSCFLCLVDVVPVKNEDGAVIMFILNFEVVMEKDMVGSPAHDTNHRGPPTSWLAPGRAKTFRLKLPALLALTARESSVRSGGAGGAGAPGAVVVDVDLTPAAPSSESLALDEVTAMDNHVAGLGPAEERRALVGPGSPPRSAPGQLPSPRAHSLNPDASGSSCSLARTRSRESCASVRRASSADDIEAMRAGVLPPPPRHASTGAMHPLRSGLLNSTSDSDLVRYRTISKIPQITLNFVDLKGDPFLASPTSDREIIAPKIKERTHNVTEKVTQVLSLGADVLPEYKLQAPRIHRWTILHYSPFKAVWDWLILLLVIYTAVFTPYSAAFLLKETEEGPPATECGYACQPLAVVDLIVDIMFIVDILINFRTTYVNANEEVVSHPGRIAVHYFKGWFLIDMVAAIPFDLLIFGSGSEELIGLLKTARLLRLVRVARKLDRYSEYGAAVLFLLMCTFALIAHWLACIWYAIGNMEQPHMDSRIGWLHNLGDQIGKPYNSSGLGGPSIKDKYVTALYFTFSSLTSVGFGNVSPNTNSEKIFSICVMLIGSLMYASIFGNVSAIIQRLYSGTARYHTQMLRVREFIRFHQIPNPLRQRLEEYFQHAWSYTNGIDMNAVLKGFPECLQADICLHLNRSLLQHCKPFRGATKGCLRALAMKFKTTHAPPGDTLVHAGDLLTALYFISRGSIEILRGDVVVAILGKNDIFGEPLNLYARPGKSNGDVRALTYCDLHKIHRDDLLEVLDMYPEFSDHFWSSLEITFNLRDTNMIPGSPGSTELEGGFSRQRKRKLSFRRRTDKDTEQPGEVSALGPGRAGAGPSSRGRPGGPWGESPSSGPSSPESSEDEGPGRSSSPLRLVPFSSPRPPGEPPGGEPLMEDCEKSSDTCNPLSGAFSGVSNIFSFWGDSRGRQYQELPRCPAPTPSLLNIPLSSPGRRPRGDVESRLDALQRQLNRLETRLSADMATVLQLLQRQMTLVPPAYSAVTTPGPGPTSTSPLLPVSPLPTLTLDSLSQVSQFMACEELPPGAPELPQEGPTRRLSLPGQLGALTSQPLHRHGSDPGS
row,Compound,"hERG current change (%, negative = inhibition) at 10uM [%]"
1,O=C(CCC1CCCCC1)NNC(=O)c1cnccn1,-4.92
2,c1ccc2c3c([nH]c2c1)C(C1CCCCC1)N(Cc1ncc[nH]1)CC3 (centres unmarked),-39.5
3,Cc1cccc(CNc2ncc(-c3cccc([N+](=O)[O-])c3)n2C)c1.O=C(O)C(=O)O,-71.1
4,CCOc1ccc(C(=O)NN2C(=O)C3C4C=CC(O4)C3C2=O)cc1 (centres unmarked),-14
5,O=C(c1ccc(F)cc1)C1CCN(Cc2ccc(F)cc2)CC1,-47.7
6,Cc1ccn2c(=O)c(NC(=O)c3cccc4ccccc34)c(C)nc2c1,-1.31
7,CCOc1ccccc1N(CC(=O)NC(C)(C)C)C(=O)Cn1nnc(-c2ccc(C)o2)n1,-16
8,CCN1CCN(C(=O)c2cc3cc([N+](=O)[O-])ccc3oc2=O)CC1,-14.4
9,CN1CCN(CCOc2ccc(-c3ccccc3)cc2)CC1.Cl,-56.3
10,O=C(c1cc2c(s1)-c1ccccc1OC2)N1CCN(c2ccccc2)CC1,8.08
11,COc1ccc(CCN=c2c([N+](=O)[O-])nn(-c3cccc(C)c3)n2O)cc1OC,-34.1
12,O=C(CN1C(=O)C2CC=CCC2C1=O)NCC1COc2ccccc2O1 (centres unmarked),1.42
13,O=C(Nc1ccncc1)c1cccn(Cc2ccccc2)c1=O,-55.8
14,O=C(OCC(=O)N1CCN(C(=O)c2ccco2)CC1)c1ccccc1Cc1ccccc1,-56.3
15,COc1ccccc1OCCNC(=O)c1ccc2c(c1)CCC2,-5.96
16,Cc1ccc2c(c1)N(CC(=O)N1CCCc3ccccc31)C(=O)CO2,-8.16
17,Cc1ccc2c(c1)NCC(C(=O)NC1CCC(C)CC1)O2 (centres unmarked),6.16
18,CCn1c(SCc2cccc(F)c2)nnc1-c1ccncc1,-8.82
19,Cc1ccc(CNC(=O)c2oc3ccc(S(=O)(=O)N4CCC5(CC4)OCCO5)cc3c2C)cc1,-3.35

row,Compound,"hERG current change (%, negative = inhibition) at 10uM [%]"
1,CCN1CCN(CCCNC(=O)c2ccc(NC(=O)C3=C(C)OCCS3)cc2)CC1,17.6
2,Cn1cccc1C(=O)N/N=C/c1c(Cl)cccc1Cl,3.26
3,CC(=O)N1C(Nc2ccc(Cl)cc2)CCN1c1ccccc1 (centres unmarked),9.96
4,CC1(C)CC(=O)C(C=NCCN2CCN(C(=O)c3ccc(F)cc3)CC2)=C(O)C1,-21.1
5,CC(C(=O)NCc1cccnc1)N1C(=O)c2ccccc2C1=O (centres unmarked),17.4
6,c1ccn2cc(-c3ccc4c(c3)OCCO4)nc2c1,1.08
7,CCCCCc1cc(=O)oc2c(C(CCN(CC)CC)c3ccc(N(C)C)cc3)c(OC)cc(OC)c12 (centres unmarked),-33.6
8,CN1CCC(=O)N([C@H](COc2ccccc2)Cc2ccccc2)CC1,-28.5
9,CCCC1CC(C)(/C(C)=N\NC(N)=S)OC1=O (centres unmarked),12.4
10,O=C(O)C(=O)O.Oc1ccccc1CN1CCN(C(O)(c2ccccc2)c2ccccc2)CC1,-46
11,CCOC(=O)N1C=CC=C[C@@H]2[C@@H](N3C(=O)c4ccccc4C3=O)C(=O)N21,0.941
12,Cc1cc(C)c(S(=O)(=O)N2CCCCC2)c(C)c1N(C)S(=O)(=O)c1ccc(Cl)cc1,0.393
13,CCOc1ccc(S(=O)(=O)N2CCC(C(=O)NCc3ccco3)CC2)cc1,-53
14,CCn1c(SCC(=O)NC2CCS(=O)(=O)C2)nnc1-c1ccccc1 (centres unmarked),5.49
15,CCOc1cc(N2CCOCC2)c(OCC)cc1NC(=O)c1nc2nc(C)cc(C)n2n1,18.4
16,O=S(=O)(c1ccc(F)c(F)c1)N1CCN(Cc2ccc3c(c2)OCO3)CC1,-51.4
17,C=CCSc1nnc2nc3[nH]c4c(C)cccc4c3nn12,4.32
18,O=C(COc1ccccc1)Nc1ccc(N2CCN(C(=O)c3ccco3)CC2)cc1,-53
19,Cc1ccc(C(=O)Nc2nc3ccccc3n2CCN2CCCC2)cc1,-53.8

row,Compound,"hERG current change (%, negative = inhibition) at 10uM [%]"
1,CN(Cc1ccccc1)S(=O)(=O)c1ccc(Cl)c(C(=O)NCc2ccc3c(c2)OCO3)c1,5.48
2,CCN(CC)c1cccc(OCC(=O)N(C)CCC#N)c1,18.9
3,CS(=O)(=O)NCCSCc1c(F)cccc1Cl,1.87
4,O=C(c1cnc2n(c1=O)CCS2)N1CCN(c2ccccc2F)CC1,-5.65
5,COc1ccc(S(=O)(=O)N2CCOc3ccccc32)cc1,-1.55
6,CC1CCN(CCCCOc2ccccc2[N+](=O)[O-])CC1.O=C(O)C(=O)O,-26.3
7,CCN(CC)CCn1c(N)nc2ccccc21.Cl,15.4
8,CCN(CC)CCNC(=O)c1cn(CC)c2cc(N3CCN(C(=O)c4ccco4)CC3)c(F)cc2c1=O.Cl,0.131
9,CCCOc1ccccc1C1CC(=O)NC2=C1C(=O)CCC2 (centres unmarked),-1.24
10,Cc1nn(C(=O)c2cccnc2)c(C)c1C,0.855
11,CN(C)CCNC(=O)c1cc2sc3ccccc3c2s1.Cl,-31.5
12,O=C(Cn1cnc2ccccc21)Nc1ccc(C(=O)O)cc1.O=C(O)C(=O)O,-71.4
13,CCCCCCC1CC(C)(/C(C)=N/NC(N)=O)OC1=O (centres unmarked),-50.1
14,Cc1nc2c(-c3ccc(F)cc3)c(C)nn2c(C)c1CCC(=O)Nc1ccccc1F,-10.7
15,Cc1ccc(OC(C)C(=O)Nc2ccccc2C(=O)N2CCN(C)CC2)cc1 (centres unmarked),-5.11
16,COc1ccccc1N1CCN(c2cc(C)nc3nc(C)nn23)CC1,-57.6
17,CCOC(=O)C1(Cc2cccc(OC)c2)CCN(Cc2csc(C(C)=O)c2)CC1,-41.1
18,CCC1(CC)NC(=O)N(CC(=O)N2CCN(S(=O)(=O)c3cccc(F)c3)CC2)C1=O,7.12

# Reference: PMC4336329 (PLoS ONE, 2015)
